In the library only some 2.6% were active in any assay of this set; here they are far more common.
aDG glyco up = activators of alpha-DG glycosylation, primary screen, uHTS, Pro5-aDG cells, AlphaScreen; alpha-DG glycosylation AlphaScreen (IIH6); 0% Pro5, 100% B10-LARGE cell signal; activation, % at 10 µM; 0.22% of 360,000 active;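 active = activation of at least 8% versus controls, or a plate z-score of at least 8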;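 also: Pro5 are CHO cells carrying HIG-tagged alpha-DG that lacks glycosylation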
LMP1 NFkB inh = EBV LMP1-driven NF-kappaB luciferase reporter inhibitors, primary screen, cell-based, luminescence, single point; LMP1-induced NF-kappaB luciferase reporter cells; inhibition, % at 12.5 µM; 0.69% of 350,000 active; AID 504558, 2011; in the data active = inhibition above about 41%;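 also: 0% = neutral control wells and 100% = reference inhibitor control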
TWEAK Fn14 block = inhibitors of TWEAK-Fn14 signaling, primary screen, luciferase reporter cells, uHTS; TWEAK-stimulated Fn14 reporter cells, luciferase luminescence, 8 h; inhibition, % at 10 µM; 2% of 360,000 active; in the data active = inhibition above about 50%
TROY NFkB inh = inhibitors of TROY-driven NF-kB signaling, primary screen, Q293 LMP1-TROYcd cells, NF-kB luciferase, uHTS; inhibition, % at 10 µM; AID 1347056, 2019; 0.98% of 360,000 active; Q293 LMP1-TROYcd NF-kB luciferase reporter, 4 h;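 active = compounds whose plate-normalised and pattern-corrected inhibition of the luciferase reporter signal at the single screening dose is 50% or more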
HSP90 refold inh = HSP90 inhibitors, primary screen, cell lysate, luminescence; 0.91% of 290,000 active; Heat shock protein HSP 90 (rabbit reticulocyte lysate; luciferase refolding); Rabbit reticulocyte lysate, luciferase refolding luminescence, 3 h; inhibition, % at 5.6 µM;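 active = inhibition above the screen-wide mean plus 3 SD, computed separately per campaign, cut at about 16% in these data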;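 also: 0% = DMSO wells and 100% = 60 µM geldanamycin wells; inhibitors lower the luminescence because luciferase stays unfolded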
LGR2 inh = inhibitors of bursicon-induced LGR2 CRE-luciferase signal, primary screen, cell-based, HEK293, CRE-luciferase reporter, bursicon stimulation; inhibition, % at 9.99 µM; AID 720647, 2013; bursicon-stimulated, 4 h; Drosophila bursicon receptor LGR2 (rickets); 0.35% of 380,000 active;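 active = drop in luminescence signal, shown as inhibition above about 50% in the replicate tests, limit read from the data, passing the limit was not always enough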;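 also: agonist challenge used bursicon conditioned medium at about half maximal strength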
Active calls of the source: *; x = no result given.

SMILES	aDG glyco up	LMP1 NFkB inh	TWEAK Fn14 block	TROY NFkB inh	HSP90 refold inh	LGR2 inh
O=[N+]([O-])c1ccccc1CN1CCN(Cc2ccc3ccccc3c2)CC1	0	11	65*	-8	2	-9
COCCn1nnnc1C(c1ccc(OC)cc1OC)N1CCN(c2ccccc2F)CC1 (configuration not stated)	0	5	5	-4	1	x
CC(C)c1cccc(NC(=O)C[C@H]2CC[C@H]3[C@@H](COc4ccc(NC(=O)c5cnccn5)cc4C(=O)N3C)O2)c1	x	x	x	x	x	5
CC=Cc1ccc2n(c1=O)C[C@H]1[C@H](CO)[C@@H](C(=O)NC3CCC3)N(C(=O)C3CCC3)[C@@H]21 (mixture of isomers)	x	x	x	x	x	19
O=C(NC1CCCCC1)C1CCCN1S(=O)(=O)c1ccc(F)cc1 (configuration not stated)	0	8	16	78*	-1	-4
CSCC[C@H](NC(=O)OC(C)(C)C)C(=O)N/N=C/c1ccc2nccnc2c1	0	-107	-17	-30	5	-9
Cc1nc(C)c(-c2csc(Nc3ccccn3)n2)s1	0	-1	55*	-4	4	-24
CO[C@H](CN(C)C(=O)Nc1ccc(C(F)(F)F)cc1)[C@@H](C)CN(Cc1ccccc1Cl)[C@H](C)CO	x	x	x	x	x	20
CN(C)c1ccc(N=Nc2nccs2)cc1	0	29	79*	38	x	86*
C=CCNC(=S)N/N=C(\C)c1cccc(OC)c1	3	-24	-4	-28	-6	30
O=C(CN1C(=O)c2ccccc2S1(=O)=O)c1ccccc1F	0	45*	93*	78*	12	73*
OC(CN1CCOCC1)Cn1c2ccccc2c2ccccc21 (configuration not stated)	0	7	-10	4	-1	5
CO[C@H]1CN(C)C(=O)c2ccc(NC(=O)c3ccc(F)cc3)cc2OC[C@@H](C)N(C(=O)CN(C)C)C[C@@H]1C	x	x	x	x	x	7
COc1cc(Nc2ccn3nc(-c4ccccc4Cl)cc3n2)cc(OC)c1OC	1	x	61*	-7	x	-49
S=C(NCCCN1CCOCC1)N1CCN(c2nc(-c3ccc(Cl)cc3)cs2)CC1	3	44*	37	45	-3	24
CC(=O)Nc1ccc2c(c1)C(=O)N(C)[C@H]1CC[C@H](CC(=O)NCCCN3CCOCC3)O[C@H]1CO2	x	x	x	x	x	-10
Cc1noc(C)c1NC(=O)Nc1ccc2c(c1)CC(=O)N([C@H](C)CO)C[C@@H](C)[C@H](CN(C)C(=O)Nc1ccc(C(F)(F)F)cc1)O2	x	x	x	x	x	19
C/C=C/c1cnc2c(c1)C(=O)N([C@@H](C)CO)C[C@H](C)[C@H](CN(C)Cc1ccccc1)O2	x	x	x	x	x	4
O=C(CN1C(=O)c2ccccc2S1(=O)=O)c1cccc(Br)c1	0	4	99*	80*	1	38
COC(=O)[C@@H]1C[C@]2(OC(=O)c3ccccc3)C=CC(=O)C[C@@H]2N1C(=O)OCc1ccccc1	0	3	51*	24	2	-1
CCNC(=O)C[C@@H]1CC[C@@H]2[C@H](COC[C@H](O)CN2C(=O)Nc2c(C)noc2C)O1	x	x	x	x	x	-3
O=C(Nc1nc2ccccc2s1)c1cccc(S(=O)(=O)N2CCc3ccccc32)c1	0	-2	70*	20	8	-26
Cc1ccc(-c2nc(N)sc2-c2ccccc2)cc1C	0	-59	86*	53*	-5	-7
Cc1ccc(S(=O)(=O)Nc2ccc3c(c2)C(=O)N([C@H](C)CO)C[C@H](C)[C@H](CN(C)S(=O)(=O)c2ccc(F)cc2)OCCCC[C@H](C)O3)cc1	x	x	x	x	x	6
CC(=O)N(C)c1ccc(OCC(O)Cn2c3ccc(Cl)cc3c3cc(Cl)ccc32)cc1 (configuration not stated)	2	-60	48	63*	2	x
C[C@@H]1CCCCO[C@@H](CN(C)S(=O)(=O)c2ccccc2)[C@H](C)CN([C@@H](C)CO)C(=O)c2cc(NS(=O)(=O)c3ccc(Cl)cc3)ccc2O1	x	x	x	x	x	19
COc1cc(OC)nc(-n2ncc(Br)c(Br)c2=O)n1	0	65*	103*	63*	-2	103*
